High-throughput results (PubChem BioAssay)
This is a sample that favours compounds with a hit; in the whole collection about 7.7% have one here.
RE007 growth inh = less growth of the S. pombe RE007 Vpr strain; S. pombe RE007 Vpr strain, BacTiter-Glo ATP luminescence, 24 h; Potency, µM (top dose mostly 92.2 µM), for inactives: at the highest dose activity change, negative = less growth, most hits filed as inhibitors; actives 0.21% (n = 360,000); AID 651644; active means well fitted falling curve with a large enough effect; inconclusive means small, poorly fitted or top-dose-only effect; inactive means no such curve, though single readings can be large or run the other way; further: potency means the concentration at half of the fitted maximal effect; nearly all actives have a fitted effect of over 50% in size
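Fission yeast strain RE007, carrying one chromosomally integrated HIV-1 vpr copy, was seeded at OD 0.01 in PMG+AL medium with 23 nL pinned compound. After 24 h at 30 °C and 99% humidity, viability was read by BacTiter-Glo luminescence.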
Sm TGR block = blocks Schistosoma mansoni thioredoxin glutathione reductase. Q962Y6. actives 3% (n = 360,000). purified TGR, DTNB reduction, TNB absorbance 405 nm. Potency, µM (titrated, usually from 114 µM), for the others: at the highest dose activity change, negative = inhibition, actives largely listed as inhibitors; further: potency means the concentration at half of the fitted maximal effect; nearly all actives have a fitted effect of over 60% in size
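Kinetic colorimetric format: TGR-catalysed, NADPH-driven DTNB reduction monitored via TNB absorbance. Enzyme dispensed at 20 nM; compound exposure 15 min at room temperature before reaction start.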
HCMV antiviral = blocks human cytomegalovirus replication | HFF cells, HCMV-luciferase reporter, 72 h; active compounds read low | activity change, negative = inhibition, % at 57.5 µM | actives 4.5% (n = 410,000) | AID 1259415; in the data active means activity change below about -60%; inconclusive means no clear call, values can overlap the other calls; inactive means above about -39%
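HFF cells seeded 16 h at 37C, treated with compounds, infected with luciferase-reporter HCMV at MOI 1 PFU/cell; luciferase read at 72 h post infection, normalized to buffer-only and Salinomycin controls.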
Tb PYK inh = blocks Trypanosoma brucei pyruvate kinase | TbPYK enzyme, Kinase-Glo Plus ATP luminescence, 45 min | Q57TT1 | Potency, µM (titrated, usually from 76.8 µM), for inactives: top-dose activity, negative = inhibition, most hits filed as inhibitors | AID 624173 | actives 0.12% (n = 410,000); further: potency means the concentration at half of the fitted maximal effect; nearly all actives have a fitted effect of over 50% in size
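Luminescence from Kinase-Glo Plus, added after a 45-minute room-temperature reaction, served as the end-point read-out. The enzyme and substrate were preincubated with compound before ADP (130 uM final) initiated turnover. Concentration-effect curves came from normalized qHTS data.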
FBPA Giardia inh = blocks Giardia fructose-bisphosphate aldolase activity | A8B2U2 | purified Giardia FBPA | Potency, µM (highest dose often 59.6 µM), for the others: at the top dose activity, negative = inhibition, hits mostly inhibitors | actives 0.71% (n = 290,000) | AID 2451; further: potency means the concentration at half of the fitted maximal effect; nearly all actives have a fitted effect of over 55% in size
Target sequence (A8B2U2 whole entry, looked up): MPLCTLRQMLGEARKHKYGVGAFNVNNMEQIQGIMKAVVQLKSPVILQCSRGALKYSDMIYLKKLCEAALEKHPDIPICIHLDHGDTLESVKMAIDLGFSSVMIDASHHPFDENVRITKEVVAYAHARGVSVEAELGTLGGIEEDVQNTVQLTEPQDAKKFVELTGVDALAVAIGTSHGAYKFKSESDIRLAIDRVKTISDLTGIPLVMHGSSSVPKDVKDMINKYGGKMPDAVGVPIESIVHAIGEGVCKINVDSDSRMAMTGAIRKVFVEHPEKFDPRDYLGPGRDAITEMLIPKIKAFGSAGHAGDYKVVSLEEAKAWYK
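Giardia FBPA (40 nM reagent) was preincubated 10 min at RT with compound (up to 57.5 uM final), then substrate plus GAPDH/TPI/NAD/arsenate coupling system with diaphorase/resazurin was added; resorufin fluorescence (525/598 nm) was read after 20 min.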
FMDV antiviral = antivirals against foot and mouth disease virus; FMDV antiviral cell-based qHTS; Potency, µM (doses to about 57.9 µM), for inactives: at the highest dose activity change, negative = inhibition, hits mostly inhibitors; actives 1.2% (n = 410,000); AID 1159524; calls by dose curve; tested in HEK293T cells; further: read-out not given here; potency means the concentration at half of the fitted maximal effect; nearly all actives have a fitted effect of over 45% in size
Starred values were filed as active, the others as inactive. Unless noted, the call rests on the fitted dose curve; in most records, active means well fitted curve in the direction sought with a large enough effect; inconclusive means small, poorly fitted or top-dose-only effect, or another doubt; inactive means no such curve, though single readings can be large; an effect the other way counts as inactive or inconclusive. On the % scale 0 is the no-effect control and ±100 the full control effect.

`CC(NC(=O)C=Cc1ccco1)C(=O)NC(Cc1ccccc1)C(N)=O` (stereo unspecified) gave HCMV antiviral 24.4.
For C/C(=N\NC(=O)c1cccc(Br)c1)c1ccccn1 the results were RE007 growth inh inconclusive, Sm TGR block 0.2%, HCMV antiviral -102.6*, Tb PYK inh -2.6%, FBPA Giardia inh inconclusive and FMDV antiviral 26.6%.
`COc1cccc(CSc2nnc(-c3ccco3)n2C)c1` gave RE007 growth inh -0.9%, Sm TGR block 39.8µM*, HCMV antiviral -25.3, Tb PYK inh 3.2%, FBPA Giardia inh 12.9% and FMDV antiviral 36.9%.
`CCOC(=O)C1CCCN(S(=O)(=O)c2ccc(S(=O)(=O)N3CCCC3)cc2)C1` (stereo unspecified) gave RE007 growth inh -0.6%, Sm TGR block -0.4%, HCMV antiviral 9.5, Tb PYK inh 2.1% and FMDV antiviral inconclusive.
For O=C(CCC(=O)N1CCN(c2ccccc2F)CC1)N1CCN(c2ccc(F)cc2)CC1 the results were RE007 growth inh 3.3%, Sm TGR block 6.3%, HCMV antiviral -62.3*, Tb PYK inh 5.8%, FBPA Giardia inh 4.7% and FMDV antiviral 22.4µM*.
For Cc1cccc(N=c2oc3cc(O)ccc3cc2C(N)=O)c1 the results were RE007 growth inh -12.0%, Sm TGR block -1.8%, HCMV antiviral -61.2*, Tb PYK inh -0.7%, FBPA Giardia inh 5.7% and FMDV antiviral 3.6%.
For COc1ccccc1S(=O)(=O)Cc1ccc(C(=O)N2CCN(c3ccccn3)CC2)o1 the results were RE007 growth inh -10.9%, Sm TGR block 28.2µM*, Tb PYK inh -4.5%, FBPA Giardia inh 1.6% and FMDV antiviral inconclusive.
For O=S(=O)(C/C(=C/CO)S(=O)(=O)c1ccccc1)c1ccccc1 the results were RE007 growth inh -6.4%, Sm TGR block 4.47µM*, HCMV antiviral -105.9*, Tb PYK inh -1.1%, FBPA Giardia inh 0.3% and FMDV antiviral 7.94µM*.
`O=C(NCC1OCCc2ccccc21)c1ccc(NC(=O)c2ccc(Cl)cc2)cc1` (stereo unspecified) gave RE007 growth inh -4.9%, Sm TGR block 0.6%, HCMV antiviral -82.1*, Tb PYK inh -4.3%, FBPA Giardia inh 5.0% and FMDV antiviral 0.0%.
Screening O=S(=O)(c1ccc(Cl)cc1)c1nc(-c2cccs2)oc1SCc1ccc(F)cc1 returned Sm TGR block -10.4%, HCMV antiviral -6.9, Tb PYK inh -7.0% and FMDV antiviral 19.2%.
Screening Oc1ccc(CNc2ccc(C(F)(F)F)cc2Cl)c2cccnc12 returned Sm TGR block 1µM*.
Screening CCC[C@H]1[C@@H](NC(=O)Nc2ccccc2)CC[C@@]23CCCN2C(=O)CCC[C@@H]13 returned HCMV antiviral 7.1.
`COc1cc(NC(=O)Cc2noc3ccccc23)cc(OC)c1OC` gave Sm TGR block -3.8%, HCMV antiviral 29.4, Tb PYK inh 0.0% and FMDV antiviral -9.8%.
Screening N#Cc1c(Br)n(C2OC(CO)C(O)C2O)c2ncnc(N)c12 (stereo unspecified) returned RE007 growth inh -8.7%, HCMV antiviral -94.9*, Tb PYK inh -0.4% and FMDV antiviral 7.7%.
For CCOc1ccc(-c2nnc(SCC(=O)Nc3cc(F)ccc3F)o2)cc1 the results were Sm TGR block -35.5%, HCMV antiviral inconclusive, Tb PYK inh -11.7% and FMDV antiviral 59.7%.
Screening COc1ccc(OCC(=O)NC2CCCc3ccccc32)cc1 (stereo unspecified) returned RE007 growth inh 3.6%, Sm TGR block -9.0%, HCMV antiviral inconclusive, Tb PYK inh -2.9%, FBPA Giardia inh 13.0% and FMDV antiviral 10.4%.
`COc1cccc(-c2cnc3c(NC=O)cc(-c4ccc(OC)cc4OC)cn23)c1` gave RE007 growth inh 13.0%, HCMV antiviral -92.1*, Tb PYK inh 3.2% and FMDV antiviral inconclusive.
C[n+]1ccccc1/C=C/c1ccc(C#N)cc1 was read as RE007 growth inh -3.8%, Sm TGR block 44.7µM*, HCMV antiviral -21.7, Tb PYK inh inconclusive, FBPA Giardia inh inconclusive and FMDV antiviral 2.2%.
For CCCCNC(=O)c1ccc(NS(=O)(=O)c2ccc3[nH]c(=O)[nH]c3c2)cc1 the results were RE007 growth inh 23.7%, Sm TGR block -4.2%, HCMV antiviral 31.5, Tb PYK inh -7.3% and FMDV antiviral -7.9%.
For CC(C)COC(=O)c1cccc2c1-c1ccccc1/C2=N\O the results were RE007 growth inh inconclusive, Sm TGR block -19.2%, HCMV antiviral -31.1, Tb PYK inh 4.1%, FBPA Giardia inh 3.3% and FMDV antiviral -11.4%.
`O=C1OC(c2ccc(Cl)cc2)=N/C1=C\C=C\c1ccco1` gave RE007 growth inh 3.9%, Sm TGR block 28.2µM*, HCMV antiviral 38.9, Tb PYK inh -10.8%, FBPA Giardia inh -10.9% and FMDV antiviral -4.0%.
`O=C(NCC(c1ccc(Cl)cc1)N1CCCCC1)c1ccccc1F` (stereo unspecified) gave Sm TGR block -2.8%, HCMV antiviral 7.8, Tb PYK inh 8.7% and FMDV antiviral -16.6%.
`COc1cc(C2c3cc4c(cc3OC(N3CCOCC3)C2C)OCO4)cc(OC)c1OC(C)=O` (stereo unspecified) gave RE007 growth inh 5.5%, HCMV antiviral 9.1, Tb PYK inh -14.2% and FMDV antiviral -14.3%.
`COc1cc(Br)cc(/C=C/c2ccc3cccc(O)c3n2)c1O` gave RE007 growth inh -2.9%, Sm TGR block -30.4%, HCMV antiviral -26.4, Tb PYK inh 0.1%, FBPA Giardia inh 8.7% and FMDV antiviral 0.0%.
Screening COc1cc(-c2nn3c(-c4ccco4)nnc3s2)cc(OC)c1OC returned Sm TGR block -1.3% and FBPA Giardia inh 1.4%.
O=C(Cn1ncc(Cl)c(Cl)c1=O)N1CCN(S(=O)(=O)c2ccc3ccccc3c2)CC1 was read as RE007 growth inh 16.2%, Sm TGR block 22.4µM*, HCMV antiviral -85.6*, Tb PYK inh -1.1%, FBPA Giardia inh 6.3% and FMDV antiviral 28.2µM*.
